FBPA Giardia inh – qHTS Assay for Inhibitors of Fructose-1,6-bisphosphate Aldolase from Giardia Lamblia. Potency, µM (highest dose often 59.6 µM), actives largely listed as inhibitors. A8B2U2. actives 0.71% (n = 290,000). purified Giardia FBPA; also: nearly all actives have a fitted effect of over 55% in size
Target sequence (A8B2U2 whole entry, looked up): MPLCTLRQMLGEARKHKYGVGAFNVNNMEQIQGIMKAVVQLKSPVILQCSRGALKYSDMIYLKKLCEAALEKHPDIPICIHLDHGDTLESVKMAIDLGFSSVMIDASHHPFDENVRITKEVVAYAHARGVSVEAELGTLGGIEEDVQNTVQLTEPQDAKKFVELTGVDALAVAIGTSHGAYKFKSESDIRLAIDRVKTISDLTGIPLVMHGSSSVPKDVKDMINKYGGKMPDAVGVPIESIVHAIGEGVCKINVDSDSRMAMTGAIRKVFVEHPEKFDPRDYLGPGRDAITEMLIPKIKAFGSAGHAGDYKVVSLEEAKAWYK
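40 nM FBPA preincubated 10 min at RT with compound (up to 57.5 uM final), then substrate plus GAPDH/TPI/NAD/arsenate coupling and diaphorase/resazurin added. Fluorescence read after 20 min at RT, 525/598 nm.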
Pf growth 96h – Primary qHTS for delayed death inhibitors of the malarial parasite plastid, 96 hour incubation; P. falciparum luciferase reporter growth, 96 h; actives 6.9% (n = 320,000); Potency, µM (top dose mostly 28.7 µM), hits mostly inhibitors; AID 504834, 2011
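Compounds incubated with erythrocytes infected by luciferase-expressing P. falciparum (2% hematocrit, 0.05% parasitemia final) for 96 hours, 37 C in 5% CO2. Growth inhibition scored as decreased luciferase luminescence.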
Pf growth 48h – Primary qHTS for delayed death inhibitors of the malarial parasite plastid, 48 hour incubation; Potency, µM (top dose mostly 28.7 µM), hits mostly inhibitors; actives 5.9% (n = 310,000); P. falciparum luciferase growth in erythrocytes, 48 h
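A one-generation exposure of luciferase-tagged malaria parasites in RPMI 1640/Albumax erythrocyte culture, 37 C and 5% CO2. Inhibition is inferred from decreased luminescence after adding detection reagent.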
HCMV antiviral – qHTS Assay for inhibitors of the human cytomegalovirus (HCMV). activity change, negative = inhibition, % at 57.5 µM. actives 4.5% (n = 410,000). HFF cells, HCMV-luciferase reporter, 72 h; stronger effect = lower value. AID 1259415, 2018; in the data active = activity change below about -60%; inconclusive = no clear call, values can overlap the other calls; inactive = above about -39%
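Two-dose cell screen: HFF monolayers treated with compounds and infected with luciferase-expressing HCMV at 1 PFU/cell, 72 h at 37C, then lysed for luciferase measurement.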
Sm TGR block – qHTS Assay for the Inhibitors of Schistosoma Mansoni Peroxiredoxins; Schistosoma mansoni thioredoxin glutathione reductase (TGR), Q962Y6; purified TGR, DTNB reduction, TNB absorbance 405 nm; Potency, µM (series often up to 114 µM), actives largely listed as inhibitors; actives 3% (n = 360,000); AID 485364, 2010; also: nearly all actives have a fitted effect of over 60% in size
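Kinetic colorimetric format: TGR-catalysed, NADPH-driven DTNB reduction monitored via TNB absorbance. Enzyme dispensed at 20 nM; compound exposure 15 min at room temperature before reaction start.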
Large screens that a line does not name were inactive; ! = not confirmed by another sample. Only some compounds are listed: those with a hit (about 14% of all), similar ones and a draw of the others. Unless noted, calls follow the shape of the dose curve; as a rule, active = well fitted curve in the direction sought with a large enough effect; inconclusive = small, poorly fitted or top-dose-only effect, or another doubt; inactive = no such curve, though single readings can be large; an effect the other way counts as inactive or inconclusive.

Cc1cc(Nc2ccccc2)nn1C(=O)c1ccccc1	Pf growth 96h 9.3µM (no result: Pf growth 48h)
Cc1ccc(/C=C/C(=O)O)cc1S(=O)(=O)N1CCCCC1	none
O=C(O)c1ccc(COc2ccc3ccccc3c2/C=C2/NC(=O)N(c3ccccc3)C2=O)cc1	Pf growth 96h inconclusive, Pf growth 48h 5.86µM
CCCCc1ccc(-c2ccc(Br)cc2)nc1	Pf growth 96h inconclusive
Cc1cc(C)nc(N(C#N)Cc2cccc([N+](=O)[O-])c2)n1	none
Cc1ccc(CNC(=O)CS(=O)Cc2nc(-c3ccccc3C)oc2C)cc1 (centres undefined)	Sm TGR block 45µM (no result: Pf growth 48h)
O=C(Nc1nnc(Cc2ccccc2F)s1)c1ccccc1Cl	none
O=C(Nc1nnc(CCN2CCOCC2)s1)C1CCCCC1	none (no result: Pf growth 96h)
CC1CCN(C(=O)c2scc3c2OCCO3)CC1	Pf growth 96h inconclusive, HCMV antiviral -63
Cc1ccc(-c2cn3cccc(C)c3n2)cc1NS(=O)(=O)c1ccccc1	HCMV antiviral -85 (no result: FBPA Giardia inh, Pf growth 96h, Pf growth 48h)
COc1cc(NC(=O)CCC(=O)N2CCN(S(=O)(=O)c3ccc(C)cc3)CC2)cc(OC)c1	none (no result: FBPA Giardia inh, Pf growth 96h, Pf growth 48h, Sm TGR block)
COc1cc(C(=O)NCC2(N(C)C)CCCCC2)ccc1OCc1ccccc1	Pf growth 96h 9.28µM, Pf growth 48h inconclusive
N#Cc1ccccc1NC(=O)COc1ccccc1C(=O)Nc1ccccc1	none (no result: FBPA Giardia inh, Pf growth 96h, Pf growth 48h, Sm TGR block)
COc1cccc(/C=N/NC(=O)Cn2cnc3c2c(=O)n(C)c(=O)n3C)c1	none
COc1cc(/C=N/NC(=O)Cc2ccccc2)ccc1Oc1ccc([N+](=O)[O-])cc1[N+](=O)[O-]	HCMV antiviral -61.5
O=C(Cn1nnc(-c2cccs2)n1)Nc1ccccc1C(F)(F)F	Pf growth 96h 0.29µM
FC(F)(F)c1ccc(/C=N/n2c(COc3ccccc3)n[nH]c2=S)cc1	HCMV antiviral -66
COc1ccc(C2/C=C\CN(C(=O)c3ccc(C)cc3)C(C)C(=O)N2Cc2ccc(F)cc2)cc1 (centres undefined)	none (no result: Pf growth 96h, Pf growth 48h, HCMV antiviral, Sm TGR block)
CCSc1nnc(NC(=O)C2Cc3ccccc3CN2S(=O)(=O)CC)s1 (centres undefined)	Pf growth 96h 13.1µM
C=CCn1c(-c2cccc(OCC)c2)n[nH]c1=S	HCMV antiviral inconclusive
CC(C)CCC(C(=O)O)C(C)CC(=O)NC1CCCCC1 (centres undefined)	none
COC(=O)N1C(=O)[C@](c2ccccc2)(C(C)C)N1C(=O)OC	none
CCNC(=O)NC(=O)COC(=O)c1cccc(S(=O)(=O)N2CC3(C)CC2CC(C)(C)C3)c1 (centres undefined)	none (no result: FBPA Giardia inh)
Fc1ccc(-n2c(-c3ccc4ccccc4n3)n[nH]c2=S)cc1	none
CN1C(=O)c2ccccc2Sc2ccc(NC(=O)c3ccc(C#N)cc3)cc21	none (no result: FBPA Giardia inh, Pf growth 96h, Pf growth 48h)
Cc1ccc(C)c(C(=O)Cn2ncc(Cl)c(Cl)c2=O)c1	Pf growth 48h inconclusive, HCMV antiviral -97, Sm TGR block 50µM (no result: Pf growth 96h)
COc1cc2ccc3c(CCN(C)C)cc(OC)c(OC)c3c2cc1OC	none
Cc1cc(N2CCN(C)CC2)nc2ccc(NC(=O)c3ccc4c(c3)OCO4)cc12	Pf growth 48h 9.28µM (no result: Pf growth 96h)
Cc1ccc(NC(=O)c2ccc(NCCCN3CCC(C)CC3)c([N+](=O)[O-])c2)cc1F	Pf growth 48h 1.2µM
CCO[C@@H]1OC(C(=O)N2CCN(Cc3ccc4c(c3)OCO4)CC2)=C[C@H](c2coc3ccccc3c2=O)[C@H]1CCCO	Pf growth 96h inconclusive, Pf growth 48h inconclusive, HCMV antiviral -89
c1ccc(-c2noc(-c3cccnc3)n2)cc1	Pf growth 96h 11.7µM
COc1ccc(-c2nsc(C(=O)N(c3ccc(F)cc3)C(C(=O)NC3CCCC3)c3ccc(OC)cc3)c2N)cc1 (centres undefined)	Pf growth 48h 2.6µM (no result: Pf growth 96h)
CC(=O)NCCC(=O)NCC1(N(C)Cc2ccccc2)Cc2ccccc2C1	none
C=C(C)[C@H]1CC[C@]2(C(=O)O)CC[C@]3(C)[C@@H](CC[C@H]4[C@@]5(C)CC[C@@H](O)C(C)(C)[C@@H]5CC[C@@]43C)[C@H]12	none (no result: Pf growth 96h, Pf growth 48h, HCMV antiviral, Sm TGR block)
COc1ccc(C2=NN(C(=O)CSc3nc(=O)n4cc(C)ccc4n3)C(c3ccc(C)cc3)C2)cc1 (centres undefined)	Pf growth 96h 8.3µM, Pf growth 48h inconclusive, HCMV antiviral inconclusive (no result: FBPA Giardia inh)
c1ccc(Cn2nnc3c(N4CCC5(CC4)OCCO5)ncnc32)cc1	Pf growth 96h 11.7µM
CCc1nnc2c(Nc3ccc(N(CC)CC)cc3C)nc3ccccc3n12	HCMV antiviral inconclusive (no result: FBPA Giardia inh, Pf growth 96h, Pf growth 48h)
CCOc1ccc(CCNC(=O)COC(=O)c2cc(OC)c(OC)cc2[N+](=O)[O-])cc1OCC	Pf growth 96h inconclusive, Pf growth 48h 15µM (no result: FBPA Giardia inh)
Cc1ccc(/C=N/NS(=O)(=O)c2ccc([N+](=O)[O-])cc2)o1	Pf growth 96h inconclusive
CCN1CCN(C(=O)c2ccc(COc3ccc(Cl)cc3)o2)CC1	none (no result: FBPA Giardia inh)
O=C(CC1OC(=O)c2ccccc21)Nc1cccc(S(=O)(=O)N2CCCCCC2)c1 (centres undefined)	Pf growth 48h inconclusive (no result: FBPA Giardia inh)
COc1ccc(NC(=O)c2cc(S(=O)(=O)N3CCCCC3)ccc2OC)cc1	Pf growth 96h inconclusive, HCMV antiviral -73
CCOC(=O)c1c(-c2ccc(OC)cc2)csc1NC(=O)CSc1ncnc2sccc12	Pf growth 96h 5.2µM, Pf growth 48h inconclusive, HCMV antiviral -71
COc1ccc(CCNC(=O)Cn2c(=O)nc(-c3ccccc3)c3ccccc32)cc1OC	none (no result: FBPA Giardia inh, Pf growth 96h, Pf growth 48h)
COc1ccccc1NC(=O)COc1ccc(C(=O)NCC2CCCO2)cc1OC (centres undefined)	none (no result: FBPA Giardia inh, Pf growth 96h, Pf growth 48h, Sm TGR block)
CC1=C(C(=O)O)N2C(=O)[C@@H](NC(=O)[C@@H](N)c3ccccc3)[C@@H]2SC1	none (no result: Pf growth 96h, Pf growth 48h, HCMV antiviral, Sm TGR block)
Cc1ccc(C(=O)Nc2ccccc2C(=O)NC(C(=O)O)C(C)C)cc1 (centres undefined)	FBPA Giardia inh inconclusive, Pf growth 96h inconclusive, Pf growth 48h 11.7µM
N#CCC(=O)Nc1ccc(C(=O)OCC(=O)N2CCCC2=O)cc1	none (no result: FBPA Giardia inh)
Cc1ccc2c(c1)N(C(=O)c1ccco1)C(C)(C)c1ssc(=S)c1-2	Pf growth 96h 5.2µM, HCMV antiviral inconclusive (no result: Pf growth 48h)
Cc1ccc(OCC(=O)N/N=C2\CC(=O)CC(C)(C)C2)c(Br)c1	Pf growth 96h 9.3µM (no result: FBPA Giardia inh)
COc1cc(/C=C\C(=O)NCc2ccc3c(c2)cc(C)n3C)cc(OC)c1OC	Pf growth 96h 7.38µM, Pf growth 48h 11.7µM
Brc1ccc(-n2cnc(-c3ccccc3)c2)cc1	none
O=C1/C(=C/c2ccncc2)SC(=S)N1N1CCOCC1	FBPA Giardia inh inconclusive, Sm TGR block 0.89µM
NNC(=O)CCCNc1ncc(C(F)(F)F)cc1Cl	none
C[C@H]1OC(OC2C(O)[C@@H](O)C(OC3C(O)[C@@H](O)C(O)O[C@@H]3CO)O[C@@H]2CO)[C@H](O)C(O)C1N[C@H]1C=C(CO)[C@@H](O)[C@H](O)C1O (some centres undefined)	none (no result: HCMV antiviral, Sm TGR block)
